This is a sample that favours compounds with a hit; in the whole collection about 2.3% have one here.
ROS inducer: cancer cell ROS induction | AID 624156 | ROS induction (% of piperlongumine), % at 10 µM | U2OS ROS induction, H2DCF-DA fluorescence | 2% of 46,000 active; in the data active = ROS induction above about 79%, passing the limit was not always enough
YB-1 expr inh: YB-1 expression inhibition; U2OS, qRT-PCR YB-1 vs CDIP delta delta Cp, 16 h; stronger effect = higher value; zero = DMSO, each unit about twofold; delta delta Cp (YB-1 minus CDIP) (test concentration not listed); 0.37% of 30,000 active; AID 434959;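 active = delta delta Cp rounded down to an integer at or above 3, about 3 SD of DMSO wells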;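 also: higher means less YB-1 transcript or more CDIP transcript relative to DMSO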
A number is an active result.

Screening C[C@@H]1CCCCO[C@H](CN(C)C(=O)CCC(F)(F)F)[C@@H](C)CN([C@H](C)CO)C(=O)c2cc(NC(=O)CCC(F)(F)F)ccc2O1 returned ROS inducer inactive and YB-1 expr inh inactive.
For C[C@H]1CN([C@@H](C)CO)C(=O)Cc2cc(NC(=O)Nc3ccc(C(F)(F)F)cc3)ccc2O[C@@H]1CN(C)CC1CCCCC1 the results were ROS inducer inactive and YB-1 expr inh inactive.
C[C@@H]1O[C@@H](Oc2ccc(-c3coc4cc(O[C@@H]5O[C@@H](C)[C@H](O)[C@@H](O)[C@H]5O)cc(O)c4c3=O)cc2)[C@H](O)[C@H](O)[C@H]1O was read as ROS inducer inactive and YB-1 expr inh inactive.
COc1ccc(NC(=O)CN(c2ccc(C)cc2)S(=O)(=O)c2ccc(OC)cc2)cc1 was read as ROS inducer inactive.
Screening Cc1ccc(-c2cc(C(F)F)n3ncc(C(=O)NCCCN4CCOCC4)c3n2)cc1 returned ROS inducer 137.
For CCOc1ccc(S(=O)(=O)NCc2ccccc2)cc1-c1nc2c(C(C)(C)C)nn(C)c2c(=O)[nH]1 the results were ROS inducer 201 and YB-1 expr inh inactive.
Screening C[C@@H]1CN([C@@H](C)CO)C(=O)c2cccc(NC(=O)c3cnccn3)c2O[C@H]1CN(C)Cc1ccc(Cl)c(Cl)c1 returned ROS inducer 87 and YB-1 expr inh inactive.
Screening COc1ccc(NC(=O)NCC(C)CSc2ccc(Cl)cc2)c(OC)c1 (configuration not stated) returned ROS inducer inactive.
`CCOC(=O)c1sc(C)c2c(=O)[nH]c(-c3ccccc3)nc12` gave ROS inducer inactive.
Screening CCc1c(C)c(C#N)c2nc3ccccc3n2c1NCCC(C)C returned ROS inducer 156.6.
For CC(=O)N1c2ccccc2NC2=C(C(=O)CCC2)C1c1ccc(Cl)cc1 (configuration not stated) the results were ROS inducer inactive.
For CC(C)CCNCc1c(C(=O)O)n(Cc2ccccc2)c2ccccc12 the results were ROS inducer inactive.
For C[C@@H]1CN([C@@H](C)CO)C(=O)Cc2cc(NC(=O)CCC(F)(F)F)ccc2O[C@@H]1CN(C)CC1CCCCC1 the results were ROS inducer inactive and YB-1 expr inh inactive.
Screening CCCCc1cc(=O)oc2cc3oc4c(c3cc12)CCCC4 returned ROS inducer inactive.
For CC(C)NC(=O)N(C)C[C@H]1Oc2c(NS(=O)(=O)c3cn(C)cn3)cccc2C(=O)N([C@H](C)CO)C[C@@H]1C the results were ROS inducer inconclusive and YB-1 expr inh inactive.
For CC(C)N(C(=O)c1ccc(-c2nnc(-c3ccccc3)o2)cc1)C(C)C the results were ROS inducer inactive.
Screening CCCOc1ccc(C(=O)Nc2ccc3c(c2)Cc2ccccc2-3)cc1 returned ROS inducer inactive.
For O=C1O[C@@H](c2ccccc2)[C@@H](c2ccccc2)N2[C@@H](c3ccccc3OCCO)[C@]3(C(=O)Nc4ccccc43)[C@@H](C(=O)N3CCN(c4ncccn4)CC3)[C@H]12 the results were ROS inducer 121.8 and YB-1 expr inh inactive.
Screening O=C(COc1ccc(S(=O)(=O)N2CCOCC2)cc1)Nc1ccccc1 returned ROS inducer inactive.
Screening Cc1ccsc1/C=N/NC(=O)c1ccccn1 returned ROS inducer inactive and YB-1 expr inh inactive.
CCCc1nn(C)c2c(=O)[nH]c(-c3cc(S(=O)(=O)N4CCN(C)CC4)ccc3OCC)nc12 was read as ROS inducer inactive and YB-1 expr inh inactive.
Screening COC(=O)c1cn(CC(N)=O)c2ccccc12 returned ROS inducer inactive.
`COc1ccc(C#Cc2ccc3c(c2)[C@]2(C(=O)N3)[C@H](C(=O)N3CCN(c4ncccn4)CC3)[C@H]3C(=O)O[C@H](c4ccccc4)[C@H](c4ccccc4)N3[C@@H]2c2ccccc2OCCO)cc1` gave ROS inducer inactive and YB-1 expr inh inactive.
Screening C[C@H]1CN([C@@H](C)CO)C(=O)c2cc(N(C)C)ccc2O[C@@H]1CN(C)Cc1ccc(-c2ccccc2)cc1 returned ROS inducer 206 and YB-1 expr inh inactive.
`O=C(/C=C/c1ccc(O)cc1)OC[C@H]1O[C@@H](Oc2cc(O)c3c(c2)OC(c2ccc(O)cc2)CC3=O)[C@H](O)[C@@H](OC(=O)/C=C/c2ccc(O)cc2)[C@@H]1O` (some centres not stated) gave ROS inducer 165 and YB-1 expr inh inactive.
For COC(=O)Oc1ccc2c(=O)c(-c3ccccc3)coc2c1 the results were ROS inducer inactive.
Screening O=C1O[C@H](c2ccccc2)[C@H](c2ccccc2)N2[C@H]1[C@@H](C(=O)N1CCCCCCC1)[C@]1(C(=O)Nc3ccc(C#CC4(O)CCCCCC4)cc31)[C@H]2c1ccccc1OCCO returned ROS inducer inactive and YB-1 expr inh inactive.
`CC1CCc2cc(F)ccc2N1C(=O)Nc1ccc(F)cc1` (configuration not stated) gave ROS inducer inactive.
CCOC(=O)C1C(=O)C=C(c2cccs2)CC1c1ccc(C)cc1 (configuration not stated) was read as ROS inducer inactive.
For Cc1ccc(S(=O)(=O)N(C)C[C@@H]2Oc3ccc(NC(=O)Nc4c(C)noc4C)cc3CC(=O)N([C@H](C)CO)C[C@H]2C)cc1 the results were ROS inducer inactive and YB-1 expr inh inactive.
CC(C)NC(=O)N(C)C[C@H]1Oc2c(NC(=O)c3ccncc3)cccc2C(=O)N([C@H](C)CO)C[C@H]1C was read as ROS inducer inactive and YB-1 expr inh inactive.
C=CCNC(=O)[C@@H]1[C@H]2C(=O)O[C@H](c3ccccc3)[C@H](c3ccccc3)N2[C@H](c2ccc(O)cc2)[C@@]12C(=O)N(C(=O)OCCOC)c1ccccc12 was read as ROS inducer inactive and YB-1 expr inh inactive.
Screening C=CCSc1c2c(c(C#N)c3nc4ccccc4n13)CCC2 returned ROS inducer 103.0 and YB-1 expr inh inactive.
Cc1ccc(S(=O)(=O)CCSc2sc(C#N)c3c2C(=O)CC(C)(C)C3)cc1 was read as ROS inducer 125 and YB-1 expr inh inactive.
Cc1ccc(-c2nnc(N3CCN(C(=O)CSc4nc5ccccc5o4)CC3)c3ccccc23)cc1 was read as ROS inducer inactive.
C[C@H]1CN([C@@H](C)CO)C(=O)c2cc(NC(=O)Cc3ccccc3)ccc2O[C@@H]1CN(C)Cc1ccc(Oc2ccccc2)cc1 was read as ROS inducer 190 and YB-1 expr inh inactive.
For CCCn1c(-c2ccc(S(=O)(=O)N3CCOCC3)cc2)csc1=Nc1ccccc1 the results were ROS inducer 83.
Screening Nc1nc(SCc2nc(-c3ccccc3)no2)[nH]c(=O)c1-c1ccccc1 returned ROS inducer 106.4.
For Cc1noc(C)c1NC(=O)Nc1cccc2c1O[C@@H](CN(C)S(C)(=O)=O)[C@H](C)CN([C@H](C)CO)C2=O the results were ROS inducer 100 and YB-1 expr inh inactive.
OC(c1ccccc1)c1nc2ccccc2n1Cc1ccccc1 (configuration not stated) was read as ROS inducer inactive.
For CCOC(=O)c1sc(SCCS(=O)(=O)c2ccc(Cl)cc2)c2c1CCCC2=O the results were ROS inducer inactive and YB-1 expr inh inactive.
`N#CCSc1nc2c(sc3ccccc32)c(=O)n1C1CCCCC1` gave ROS inducer 157.4.
C[C@@H]1CN([C@H](C)CO)C(=O)c2cc(N(C)C)ccc2O[C@H]1CN(C)Cc1ccc(-c2ccccc2)cc1 was read as ROS inducer inactive and YB-1 expr inh inactive.
For CNS(=O)(=O)c1ccc2c(c1)C(=NO)c1cc(S(=O)(=O)NC)ccc1-2 the results were ROS inducer inactive.
CCCNC(=O)C1CCN(c2nn3c(=O)cc(C)nc3s2)CC1 was read as ROS inducer inactive.

Compound activity (PubChem)
